{"source": "ChEMBL document CHEMBL3988442", "about": "“University of Dundee, Small-Polar-MMV Screening Library” (2021)", "note": "Out of some 48,000 compounds screened, about 13,000 (27%) showed an effect of 50% or more. The list shows a part of the results.", "data": [{"tested_on": "Wolbachia pipientis", "assay": "Anti-Wolbachia Cell-Based Screen", "type": "functional", "design": "scale not given: in the data most compounds retested in dose-response had high values", "conditions": "5 µM", "units": {"Percent Effect": "%"}, "values": [{"smiles": "Cc1nc(C2CCCN(C(=O)COCc3ccccc3Cl)C2)no1", "note": "(stereo not drawn)", "Percent Effect": -13.21}, {"smiles": "CNC(=O)c1cc(NC(=O)NCC2CCS(=O)(=O)C2)ccc1OC", "note": "(stereo not drawn)", "Percent Effect": -3.737}, {"smiles": "CS(=O)(=O)NCc1cc2n(n1)CCCN(Cc1cccc(C#N)c1)C2", "Percent Effect": 3.455}, {"smiles": "Cc1ccc(N2CCOC(C)(C(=O)N(C)C)C2)nn1", "note": "(stereo not drawn)", "Percent Effect": 160}, {"smiles": "CN(Cc1ccc(C#N)cc1)Cn1nccc1-c1cccnc1", "Percent Effect": 11.16}, {"smiles": "N#CCCCS(=O)(=O)N1CCCC1CC(=O)c1cccs1", "note": "(stereo not drawn)", "Percent Effect": -18.29}, {"smiles": "COc1ccc(C(=O)N2CC(=O)N(C3CCC3)CC(O)C2)c(OC)c1", "note": "(stereo not drawn)", "Percent Effect": 143.6}, {"smiles": "COc1ccc2cccc(CC(=O)NCc3n[nH]c(=O)[nH]3)c2c1", "Percent Effect": 5.869}, {"smiles": "CCC(Nc1nnnn1-c1ccccc1)C(=O)NCc1cccs1", "note": "(stereo not drawn)", "Percent Effect": -3.486}, {"smiles": "CCCSCC(=O)N1CCN(c2ccc(OC)cc2)CC1C", "note": "(stereo not drawn)", "Percent Effect": 15.77}, {"smiles": "Cc1ncsc1CCN(C)C(=O)CN1CC2(CCCC2)CC1=O", "Percent Effect": -2.773}, {"smiles": "CCOCC(=O)N1C[C@H]2CC[C@@H]1CN(C(=O)c1ccncc1)C2", "Percent Effect": -0.6982}, {"smiles": "COc1cc(CN(C)C(=O)NCCC(=O)NC2CCCC2)ccc1SC", "Percent Effect": -22.89}, {"smiles": "Cc1ccc(N2CCc3sc(C(=O)N4CCOCC4)cc32)nn1", "Percent Effect": 84.11}, {"smiles": "CCN(C)c1ncnc2c1CCN(C(=O)N1CCOCC1)CC2", "Percent Effect": -3.195}, {"smiles": "CC(C)Cc1cc(CNC(=O)C2CCCN(C(=O)N(C)C)C2)no1", "note": "(stereo not drawn)", "Percent Effect": 1.053}, {"smiles": "Cc1ccc(NC2CCN(C(=O)c3ccc(C#N)cc3)CC2)nn1", "Percent Effect": 103.2}, {"smiles": "CCN(CC)Cc1ccc(C(=O)N2CCN(CC(C)O)CC2)cc1", "note": "(stereo not drawn)", "Percent Effect": -1.675}, {"smiles": "CCc1noc(C)c1C(=O)Nc1cnn(CC(=O)NC2CCCC2)c1", "Percent Effect": 1.161}, {"smiles": "CCCc1nnc(NC(=O)N2CCCC(NC(C)=O)C2)s1", "note": "(stereo not drawn)", "Percent Effect": -6.221}, {"smiles": "CCN1CC2(CC1=O)CN(Cc1ccco1)CCN(C(=O)N(C)C)C2.O=C(O)C(F)(F)F", "note": "(stereo not drawn)", "Percent Effect": 1.855}, {"smiles": "Cc1nnc(N2C[C@H](OCc3cccnc3)[C@H]3OCCC[C@H]32)s1.O=C(O)C(F)(F)F.O=C(O)C(F)(F)F", "Percent Effect": -2.334}, {"smiles": "Cc1nsc(NC(=O)N2CCCCC2CCCO)n1", "note": "(stereo not drawn)", "Percent Effect": 3.459}, {"smiles": "Cc1ccccc1COCCOCn1c(C)cc(=O)[nH]c1=O", "Percent Effect": 116.8}, {"smiles": "COCc1nc2ncc3c(=O)n(-c4ccc(OC)cc4)ccc3n2n1", "Percent Effect": 103.2}, {"smiles": "CSCCCNC(=O)C1CCC(=O)N(C2CCCC2)C1", "note": "(stereo not drawn)", "Percent Effect": -0.8236}, {"smiles": "COC[C@H]1CCC[C@H]1Nc1ncnc2c1CCNCC2", "Percent Effect": 95.23}, {"smiles": "NC(=O)CSCCC(=O)N1CCCC1c1ccsc1", "note": "(stereo not drawn)", "Percent Effect": -6.046}, {"smiles": "Cc1ccc(C2(O)CCN(Cc3nnc(-c4cccnc4)o3)CC2)nc1", "Percent Effect": -8.871}, {"smiles": "O=C(NCCn1ccc(-c2ccccn2)n1)C1CCC1", "Percent Effect": 100.8}, {"smiles": "Cc1cnn(CC2CCCN2C(=O)c2ccc(OC(C)C)nc2)c1", "note": "(stereo not drawn)", "Percent Effect": -7.33}, {"smiles": "O=C(O)C1(n2ccc(-c3ccco3)n2)CCN(Cc2ccccn2)CC1", "Percent Effect": 96.1}, {"smiles": "CSCCC(C)NC(=O)CCN1C(=O)CCc2cc(F)ccc21", "note": "(stereo not drawn)", "Percent Effect": 2.729}, {"smiles": "CCn1nccc1CNC(=O)NC1CCCCC1", "Percent Effect": 13.66}, {"smiles": "Cc1cc(C(F)(F)F)nn1CC(C)C(=O)Nc1ccncc1", "note": "(stereo not drawn)", "Percent Effect": 0.9571}, {"smiles": "COc1ccc(-c2cnc3n2CCNC32CCN(S(C)(=O)=O)CC2)cc1", "Percent Effect": -5.963}, {"smiles": "Cc1cnc(N2CC[C@H]3[C@@H]2CCC(=O)N3c2ccccc2)nc1.O=C(O)C(F)(F)F", "Percent Effect": 112.6}, {"smiles": "O=C([C@H]1COC[C@H]2CN(C3CCOCC3)C[C@H]21)N1CCCCO1", "Percent Effect": 5.01}, {"smiles": "O=C(NCCCO)Nc1cccc(C[S+]([O-])c2ccccc2)c1", "note": "(stereo not drawn)", "Percent Effect": 2.569}, {"smiles": "COc1cccc(CN2CC[C@H](NC(C)=O)[C@@H](O)CC2)c1F", "Percent Effect": 34.02}, {"smiles": "COc1ccc(C)cc1C(=O)N1C[C@@H](CN(C)CCO)[C@@H](CO)C1", "Percent Effect": -25.29}, {"smiles": "Cc1ccoc1C(=O)N1CCCc2c(c(=O)n(C)n2C)C1", "Percent Effect": -8.814}, {"smiles": "CCCN(C)S(=O)(=O)NC(=O)c1ccc(CC)o1", "Percent Effect": 14.97}, {"smiles": "CC(NC(=O)N(C)Cc1ccc2c(c1)OCCO2)c1nncn1C", "note": "(stereo not drawn)", "Percent Effect": -31.29}, {"smiles": "Cc1ccc(C(=O)NCC2(O)CCOCC2)cc1Br", "Percent Effect": -13.19}, {"smiles": "CNC(=O)C1CN(c2cc(C)ncn2)CCN1Cc1ccccc1", "note": "(stereo not drawn)", "Percent Effect": 91.54}, {"smiles": "CN(C)C(=O)[C@H]1CC[C@@H]2[C@@H](CCN2C(=O)N(C)C)O1", "Percent Effect": -14.11}, {"smiles": "CC(C)C(=O)N1CCC(C)(c2cc[nH]n2)CC1", "Percent Effect": 145.9}, {"smiles": "CN(Cc1ccco1)Cc1cncc2c1CCN(Cc1ccoc1)C2.Cl.Cl.Cl", "Percent Effect": 96.91}, {"smiles": "CCCS(=O)(=O)N1CCC2(CC1)CC(=O)N(Cc1cc(F)cc(F)c1)C2", "Percent Effect": 128.2}, {"smiles": "O=C(O)CSc1nccc(-c2ccc3c(c2)OCO3)n1", "Percent Effect": 78.66}, {"smiles": "CN(C)CC(=O)N1CCc2ncnc(-c3ccoc3)c2CC1", "Percent Effect": -8.225}, {"smiles": "CCN(Cc1noc(C2CCC2)n1)C(=O)c1cnc2ccccc2c1", "Percent Effect": 94.43}, {"smiles": "Cc1nnc([C@H]2CCN(CCCc3ccccc3)C2)o1", "Percent Effect": -2.923}, {"smiles": "CC(C1CC1)N(C)C(=O)c1ccc(-n2ncc(C#N)c2N)cc1", "note": "(stereo not drawn)", "Percent Effect": 117.6}, {"smiles": "CN(C)C(=O)c1c[nH]nc1-c1ccc(CNC(=O)c2cnccn2)cc1", "Percent Effect": 109.4}, {"smiles": "Cc1ccc2nc(C)c(C)c(C(=O)N3CCC4(CCO4)CC3)c2c1", "Percent Effect": -9.053}, {"smiles": "Cc1nc(C)n(CC2CCCN2Cc2nc3ccccc3nc2C)n1", "note": "(stereo not drawn)", "Percent Effect": -1.93}, {"smiles": "NC[C@H]1CC[C@H](C(NC(=O)c2cccc(F)c2)c2ccccn2)CC1", "note": "(stereo partly drawn)", "Percent Effect": 1.736}, {"smiles": "CC1(C)CC(CN2CCC3(CCC(=O)N(CCO)C3)CC2)CCO1", "note": "(stereo not drawn)", "Percent Effect": -24.07}, {"smiles": "CC(Cn1cccn1)NC(=O)NCCN1CCc2ccccc2C1", "note": "(stereo not drawn)", "Percent Effect": 1.571}, {"smiles": "O=S(=O)(NCc1cccnc1OC1CCCC1)N1CCCCC1", "Percent Effect": 6.628}, {"smiles": "Cc1cc(CNS(C)(=O)=O)ccc1N(C)C", "Percent Effect": 110.2}, {"smiles": "Cc1cc(=O)[nH]cc1C(=O)N1CCN(C)c2ccccc2C1", "Percent Effect": 99.2}, {"smiles": "O=C1CN(Cc2nnc(-c3ccccc3Br)o2)CCN1", "Percent Effect": -2.201}, {"smiles": "CCn1nc(C)c(CNC(=O)NCC(C)(O)c2ccco2)c1C", "note": "(stereo not drawn)", "Percent Effect": -13.65}, {"smiles": "CC(C)c1nnc(N2C[C@@H]3CC[C@H](C2)N(Cc2ccccc2)C3)s1", "Percent Effect": 104.2}, {"smiles": "O=C(NCC1(O)CCOCC1)c1ccn(-c2ccccc2F)n1", "Percent Effect": -4.813}, {"smiles": "CC(C(=O)NCc1ccnc(Oc2ccc(F)cc2)c1)n1cncn1", "note": "(stereo not drawn)", "Percent Effect": -19.79}, {"smiles": "CCCc1cncnc1N1CCC(NCc2ccc(O)cc2)CC1", "Percent Effect": -4.089}, {"smiles": "Cc1ccc(-c2nnc(CN3CCCC(O)(CO)CC3)o2)n1C", "note": "(stereo not drawn)", "Percent Effect": -4.067}, {"smiles": "COc1cccc2c1OCCCN(c1nc(C)nc3c1CCNCC3)C2", "Percent Effect": -7.329}, {"smiles": "CCC(=O)Nc1ccc(F)c(S(=O)(=O)NC(C)(C)C)c1", "Percent Effect": -7.233}, {"smiles": "Cc1ccc(CN2CC(C(=O)NC(C)C)C3(CCOCC3)C2)s1.O=C(O)C(F)(F)F", "note": "(stereo not drawn)", "Percent Effect": 1.411}, {"smiles": "O=C(N1CCCO1)[C@@]12CCO[C@@H]1CCN(Cc1ccccc1)C2.O=C(O)C(F)(F)F", "Percent Effect": -18.43}, {"smiles": "Cc1c(Cn2cc(Cl)c(N)n2)cnn1C", "Percent Effect": -4.897}, {"smiles": "CCN1CCc2[nH]cnc2C12CCN(C(=O)CCCn1cncn1)CC2", "Percent Effect": 0.07379}, {"smiles": "CC(=O)Nc1ccc(Cl)c(C(=O)N(C)C(C)c2ccon2)c1", "note": "(stereo not drawn)", "Percent Effect": 2.031}, {"smiles": "Cc1ccc(C(=O)N2C[C@H]3CCC[C@@]3(COCc3ccncc3)C2)cn1.O=C(O)C(F)(F)F.O=C(O)C(F)(F)F", "Percent Effect": -7.119}, {"smiles": "CC(C)N(C)C(=O)c1ccc(Cl)c(NC(=O)CCN2C(=O)CCC2=O)c1", "Percent Effect": -4.274}, {"smiles": "O=C(c1ccsc1)N1CCc2nnc(COc3cncnc3)n2CC1", "Percent Effect": -11}, {"smiles": "Cc1noc(CNc2ccc(CC(=O)N3CCSCC3)cc2)n1", "Percent Effect": -10.08}, {"smiles": "Cc1noc(C)c1CN1CCN(Cc2nc(C3CC3)no2)CC1", "Percent Effect": -14.96}, {"smiles": "CN(C)S(=O)(=O)c1csc(C(=O)N2CCSCC2)c1", "Percent Effect": -1.993}, {"smiles": "CN1CCOC[C@H]1c1nc(-c2cccc(F)c2)c[nH]1", "Percent Effect": 6.119}, {"smiles": "O=S(=O)(NCCNc1ccc(-n2cccn2)nn1)c1ccccc1", "Percent Effect": -3.314}, {"smiles": "Cc1ccc2c(n1)N(Cc1cccnc1)CCN(C(=O)C1CCC1)C2.O=C(O)C(F)(F)F.O=C(O)C(F)(F)F", "Percent Effect": -8.761}, {"smiles": "COc1ccccc1NC(=O)CC(C)NCCc1sc(C)nc1C", "note": "(stereo not drawn)", "Percent Effect": -7.62}, {"smiles": "Cc1nc(C)n(CC2CN(c3ccc(C#N)cn3)CCO2)n1", "note": "(stereo not drawn)", "Percent Effect": -2.345}, {"smiles": "CC1=N[C@@]2(CC[C@@H]3CN(S(C)(=O)=O)C[C@@H]32)C(=O)N1CC(C)C", "Percent Effect": -10.09}, {"smiles": "CCN1CC2(CCC1=O)CCN(Cc1nncn1C(C)C)CC2", "Percent Effect": 3.317}, {"smiles": "CCN(CC1CCOC1)S(=O)(=O)Cc1ccccc1Cl", "note": "(stereo not drawn)", "Percent Effect": -1.168}, {"smiles": "Cc1cc2cc(CNC3CCN(CC(=O)N(C)C)CC3)oc2cc1C", "Percent Effect": -4.492}, {"smiles": "Cc1nn(C)c(C)c1C1CCCN1Cc1nnc(C2CC2)n1C", "note": "(stereo not drawn)", "Percent Effect": -7.496}, {"smiles": "NC(=O)c1cncc(N2CCN(Cc3ccc(F)cc3Cl)CC2)n1", "Percent Effect": -6.115}, {"smiles": "Cc1nn(C)c(Cl)c1C(=O)NCC1(C(N)=O)CCOCC1", "Percent Effect": 99.78}, {"smiles": "Cc1ccc(OCC(O)Cn2ncc3cnn(C)c(=O)c32)cc1", "note": "(stereo not drawn)", "Percent Effect": -11.22}, {"smiles": "Cc1ccc(CN2CC[C@H]3OCC[C@@]3(C(=O)N3CCCO3)C2)o1.O=C(O)C(F)(F)F", "Percent Effect": 102.1}, {"smiles": "Cc1nn(C)cc1-c1cc(C(F)(F)F)n(CCCN)n1", "Percent Effect": 117.1}, {"smiles": "Cc1cccc(NC(=O)C2CCc3ccccc3N2)c1.Cl", "note": "(stereo not drawn)", "Percent Effect": 2.596}, {"smiles": "Cc1sc(-c2ccco2)nc1C(=O)N1CCCC1Cn1cccn1", "note": "(stereo not drawn)", "Percent Effect": 99.48}, {"smiles": "CCCc1cc(CNC(=O)C2CCOc3ccccc3C2)on1", "note": "(stereo not drawn)", "Percent Effect": 6.963}, {"smiles": "CO[C@H]1CN(C(=O)c2nc(-c3ccccc3)[nH]c2C)CC[C@H]1N", "Percent Effect": 99.21}]}]}
